Reference: PubChem BioAssay (NCATS)
Results filed as inconclusive are left out. The source made the active and inactive calls. Calls follow the shape of the dose curve; as a rule, active = well fitted curve in the direction sought with a large enough effect; inconclusive = small, poorly fitted or top-dose-only effect, or another doubt; inactive = no such curve, though single readings can be large; an effect the other way counts as inactive or inconclusive.

Key:
NIH3T3 = experiment: qHTS assay to identify novel small-molecules to repurpose for Merkel cell carcinoma treatment (AID 1296009); settings: MCC and control cell lines, CellTiter-Glo viability, 72 h; series mostly up to 44.8 µM; also: nearly all actives have a fitted effect of over 60% in size
Outline: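 Cells were treated for 72 hr at 37 degree celsius with compounds in 8- or 11-point dose response. Viability was read by CellTiter-Glo luminescence, normalized to no-cell (cytotoxicity) and DMSO controls.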

C33A = experiment: Primary qHTS to identify gynecologic anti-cancer compounds using libraries of approved drugs and bioactive compounds (AID 1345084); settings: Gynecologic cancer cell panel viability, ATPlite luminescence, 48 h; series mostly up to 57.5 µM; also: nearly all actives have a fitted effect of over 55% in size
Outline: (§1)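 Cells, 1,000 per well, were allowed to settle for 16 h at 37 C before compound addition. Five concentrations were tested for 48 h, and viability was read by ATPlite luminescence after 15 min at room temperature.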

CAOV3 = experiment: as above; settings: Gynecologic cancer cell panel viability, ATPlite luminescence, 48 h; series mostly up to 57.5 µM
Outline: as §1

CASKI = experiment: as above; settings: Gynecologic cancer cell panel viability, ATPlite luminescence, 48 h; series mostly up to 57.5 µM
Outline: as §1

Es-2 = experiment: as above; settings: Gynecologic cancer cell panel viability, ATPlite luminescence, 48 h; series mostly up to 57.5 µM
Outline: as §1

HeLa = experiment: as above; settings: Gynecologic cancer cell panel viability, ATPlite luminescence, 48 h; series mostly up to 57.5 µM
Outline: as §1

Hek293T = experiment: as above; settings: Gynecologic cancer cell panel viability, ATPlite luminescence, 48 h, control line for the selectivity index; series mostly up to 57.5 µM
Outline: as §1

JEG-3 = experiment: as above; settings: Gynecologic cancer cell panel viability, ATPlite luminescence, 48 h; series mostly up to 57.5 µM
Outline: as §1

OV90 = experiment: as above; settings: Gynecologic cancer cell panel viability, ATPlite luminescence, 48 h; series mostly up to 57.5 µM
Outline: as §1

PA-1 = experiment: as above; settings: Gynecologic cancer cell panel viability, ATPlite luminescence, 48 h; series mostly up to 57.5 µM
Outline: as §1

Measured: Potency

CCCCc1ccc(NS(=O)(=O)c2ccc(F)cc2)cc1
inactive: all assays above

CCN1C(C)(C)CC(Oc2ccc(C(=O)Nc3ccc(NC(=O)Nc4cc(C(C)(C)C)on4)cc3)nc2)CC1(C)C
inactive: all assays above

CC1OC(=O)C[C@@H]2C(C(=O)O)=CO[C@@H](O[C@H]3O[C@H](CO)[C@@H](O)[C@H](O)[C@H]3O)[C@H]12 (stereo partly specified)
inactive: all assays above

CNC(C)C(=O)NC(C(=O)N1CCCC1C(=O)Nc1snnc1-c1ccccc1)C1CCCCC1 (stereo unspecified)
inactive: all assays above

N#Cc1cc(C2=Nc3ccc(Br)cc3NC(=O)C2)ccn1
inactive: all assays above

COc1cc(C(C)=O)c(OC)c2c1OC(C)(C)C=C2
inactive: all assays above

CN(C)S(=O)(=O)c1ccc(NC(=S)N2CCC(C(O)(c3ccccc3)c3ccccc3)CC2)cc1
inactive: all assays above

CC(=O)O[C@@H]1CC[C@@]2(C)C(CC[C@]3(C)C2[C@H](O)C=C2[C@H]4[C@@H](C)[C@H](C)CC[C@]4(C)CC[C@]23C)[C@@]1(C)C(=O)O (stereo partly specified)
inactive: all assays above

CCCCCCCOc1cc2c(cc1/C(C)=C/c1ccc(C(=O)O)cc1)C(C)(C)CCS2(=O)=O
inactive: all assays above

CC(C)(O)c1ccc2c(c1)ncn2-c1cccc(-c2ccccc2C#N)c1
inactive: all assays above

COc1ccc2c(c1O[C@H]1CCNC1)CCC2
inactive: all assays above

CNCCCC1(c2ccccc2)OC(C)(C)c2ccccc21 (stereo unspecified)
inactive: all assays above

Cc1cc(OCCCS(C)(=O)=O)cc(C)c1-c1cccc(COc2ccc3c(c2)OCC3CC(=O)O)c1 (stereo unspecified)
not listed: PA-1
inactive: all other assays above

CCOC(=O)N1CCC(N2CCC[C@@H](NC(=O)c3ccccc3C)C2)CC1
inactive: all assays above

C=CC(=O)N1CC(N2CCN(C(=O)CNc3cc(C4CC4)c(Cl)cc3O)CC2)C1
not listed: PA-1
inactive: all other assays above

CCCN1CCC=C(c2cc(-c3ccc(C)cc3)no2)C1
inactive: all assays above

CCN(CC)C(=O)C(c1ccccc1)N1CCN(c2ccc(NC(=O)c3ccccc3-c3cccnc3)cc2F)CC1 (stereo unspecified)
inactive: all assays above

Cc1c(Cl)cccc1S(=O)(=O)Nc1nc(NCCc2ccccc2)nc2c1CN(Cc1ccccc1)CC2
inactive: all assays above

N[C@@H]1c2cccnc2[C@H](OC(=O)N2CCC(n3c(=O)[nH]c4ncccc43)CC2)CC[C@H]1c1cccc(F)c1F
inactive: all assays above

Cc1cc(C)c(S(=O)(=O)n2cc(C)cc2C)c(C)c1
inactive: all assays above

C=C[C@H](/C=C\c1ccc(O)cc1)c1ccc(O)cc1
not listed: PA-1
inactive: all other assays above

CC(C)(C)c1ccc2c(c1)CC[C@H]2NC(=O)Nc1cccc2[nH]ncc12
not listed: PA-1
inactive: all other assays above

CCn1c(=O)n([C@H]2CCCN(c3nccc(-c4cc5ccccc5o4)n3)C2)c2ccccc21
inactive: all assays above

CC(=O)OCC(=O)[C@@]12O[C@@H]1C[C@H]1[C@@H]3CC=C4C[C@@H](O)CC[C@]4(C)[C@H]3CC[C@@]12C
inactive: all assays above

C=C1CCC2C(C)(C)CCCC2(C)C1CC/C(C)=C\CO (stereo unspecified)
inactive: all assays above

COc1cc2c(cc1OCCCN1CCCC1)N=C(N)C21CCC1
inactive: all assays above

CC(C)(F)CC(NC(c1ccc(-c2ccc(S(C)(=O)=O)cc2)cc1)C(F)(F)F)C(=O)NC1(C#N)CC1 (stereo unspecified)
inactive: all assays above

O=c1[nH]c2ccccc2n1CCN1CCN(c2cccc(C(F)(F)F)c2)CC1
inactive: all assays above

CN1CCN(C2=Nc3ccccc3Nc3ccc(OS(=O)(=O)C(F)(F)F)cc32)CC1
inactive: all assays above

CO[C@H]1O[C@@H]2O[C@@]3(C)CCC4[C@H](C)CCC([C@H]1C)[C@]42OO3 (stereo partly specified)
inactive: all assays above

O=C(NCC1(N2CCN(c3ccccc3)CC2)CCOCC1)c1cccnc1Sc1ccccc1
inactive: all assays above

CCCNCCc1ccc(NS(=O)(=O)c2ccc(OC(F)(F)F)cc2)cc1
inactive: all assays above

CC1=CC2/C=C(\C)CCC(O)C/C=C/C(=O)OC23C(=O)NC(CC(C)C)C3C1C (stereo unspecified)
inactive: all assays above

CCC(C)C(=O)O[C@H]1[C@@H](OC(=O)c2ccoc2)C[C@](C)(O)[C@]23OC(C)(C)[C@H](C[C@H](OC(=O)c4ccoc4)[C@]12COC(C)=O)[C@H]3OC(C)=O (stereo partly specified)
inactive: all assays above

O=c1[nH]cnc2c([C@@H]3N[C@H](CO)[C@@H](O)[C@H]3O)c[nH]c12
inactive: all assays above

O=C(NCC1CCN(Cc2cccc(Cl)c2)CC1)[C@@H]1CCCN(c2ncnc3c2nc2n3CCCC2)C1
inactive: all assays above

COc1cc(N(C)CCN(C)C)c(N)cc1Nc1nccc(-c2cn(C)c3ccccc23)n1
inactive: all assays above
